Results published in PubChem BioAssay.

Test: small-molecule microarray binders of probe aDKK1, primary screen, biochemical, biotinylated probe, 635/667 nm fluorescence (AID 1099);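 further: score merges 667nm spot fluorescence with signal to noise across triplicate slides; reference of the scale not given here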
Conditions: higher = more signal

| Structure (SMILES) | composite z-score |
| --- | --- |
| COCCOC(=O)N1C(=O)[C@@]2(c3cc(C#CC4=CCCCC4)ccc31)[C@H](C(=O)N1CCN(c3ncccn3)CC1)[C@H]1C(=O)O[C@H](c3ccccc3)[C@H](c3ccccc3)N1[C@@H]2c1ccc(O)cc1 | 0.646 |
| O=C1C2C=CC(C(O)c3cc(C(F)(F)F)cc(C(F)(F)F)c3)N(Nc3ccc([N+](=O)[O-])cc3)C2C(=O)N1c1ccccc1 (configuration not stated) | 0.359 |
| C=CCOC(=O)[C@@H]1[C@H]2C(=O)O[C@H](c3ccccc3)[C@H](c3ccccc3)N2[C@H](c2ccc(OCCOC(=O)[C@H]3C[C@H]4C(=O)N[C@@H](CCCCNC(C)=O)C(=O)N4[C@H]3c3cccc(OCCO)c3)cc2)[C@@]12C(=O)Nc1ccc(I)cc12 | 0.453 |
| COC(=O)[C@@]1(Cc2ccccc2)[C@H]2c3cc(C(=O)N4CCCC4)n(C[C@H](O)CO)c3C[C@H]2CN1C(=O)c1ccccc1 | 0.571 |
| COCCCNC(=O)[C@]1(CCC(=O)OC(C)(C)C)N=C(c2ccc(OCCCO)cc2)O[C@@H]1c1ccccc1 | 1.33 |
| COCCOC(=O)N1C(=O)[C@@]2(c3cc(C#CC4=CCCCC4)ccc31)[C@H](c1ccccc1OCCO)N1[C@H](c3ccccc3)[C@H](c3ccccc3)OC(=O)[C@H]1[C@@H]2C(=O)N1CCc2cc(OC)c(OC)cc2C1 | -0.636 |
| CC(C)(C)OC(=O)CC[C@]1(C(=O)N2CCOCC2)N=C(c2ccc(OCCCO)cc2)O[C@H]1c1ccccc1 | 0.126 |
| COCCOC(=O)N1C(=O)[C@@]2(c3cc(C#CC4=CCCCC4)ccc31)[C@H](c1ccc(O)cc1)N1[C@H](c3ccccc3)[C@H](c3ccccc3)OC(=O)[C@H]1[C@@H]2C(=O)Nc1nc2ccccc2s1 | 0.663 |
| CC1CC/C=C\[C@H]2OC34C=CCN(c5ccc6ccccc6c5)C(=O)[C@H]3N(C(CO)C(C)C)C(=O)[C@@H]4C2C(=O)O1 (some centres not stated) | -0.305 |
| CC(C)CNC(=O)[C@@H]1c2ccccc2C(=O)N(Cc2cc(F)cc(C(F)(F)F)c2)[C@H]1c1ccc(CO)cc1 | 0.806 |
| C=C[C@H](COC(C)=O)NS(=O)(=O)c1ccc(Br)cc1 | -0.247 |
| CC(C)CN1C(=O)[C@@]2(Cc3ccccc31)c1ccccc1C(=O)N(Cc1ccccc1C(F)(F)F)[C@H]2c1ccc(CO)cc1 | -0.0363 |
| O=C(CS)NCCCCCCNC(=O)[C@H]1C[C@H]2C(=O)N[C@@H](Cc3ccccc3)C(=O)N2[C@H]1c1cccc(OCCO)c1 | -0.0581 |
| CCOC(=CC(=O)OC)CC(O)c1cccc(Cl)c1 (configuration not stated) | -0.132 |
| O=C1C[C@]2(c3ccc([N+](=O)[O-])cc3)C(=O)N(Cc3ccccc3)c3cc(CO)ccc3[C@H]2N1CC12CC3CC(CC(C3)C1)C2 | 1.03 |
| C=CCN1C(=O)[C@@]2(O[C@@H](CCO)[C@H]([Si](C)(C)c3ccc(OC)cc3)[C@H]2C)c2cc(N3C(=O)c4ccccc4Oc4ccccc43)ccc21 | -0.0987 |
| CCOC(=O)[C@H]1C/C=C/C[C@H](C(=O)OCC)C(=O)O[C@H]2[C@@H](OC)O[C@H](CO)[C@@H](OC(=O)Nc3ccc(OC)cc3)[C@@H]2OC1=O | 0.481 |
| COC(=O)C(CC#Cc1ccc2c(c1)[C@]1(C(=O)N2)[C@H](C(=O)O)[C@H]2C(=O)O[C@H](c3ccccc3)[C@H](c3ccccc3)N2[C@@H]1c1ccccc1OCCO)C(=O)OC | 0.485 |
| C=CCC(OC(C)=O)[C@@H]1[C@@H](N(Cc2cc3ccccc3o2)C(=O)c2ccc(C)cc2)c2cc(OCCCO)ccc2N1C(=O)Cc1ccc2ccccc2c1 (some centres not stated) | 0.258 |
| Cc1ccc(S[C@]2(C(=O)NC3CC3)CC(=O)N(Cc3ccccc3Cl)[C@@H]2c2ccc(CO)cc2I)cc1 | 0.633 |
| C=CCOC(=O)[C@@H]1[C@H]2C(=O)O[C@H](c3ccccc3)[C@H](c3ccccc3)N2[C@H](c2ccc(OCCOC(=O)[C@H]3C[C@H]4C(=O)N[C@@H](CCCCN(C)C)C(=O)N4[C@H]3c3cccc(OCCO)c3)cc2)[C@@]12C(=O)Nc1ccc(I)cc12 | 0.097 |
| O=C1NC(=O)C2C1C=CC(C(O)c1ccc(Br)cc1)N2Nc1ccccn1 (configuration not stated) | 0.71 |
| O=C1NC(=O)C2C1C=CC(C(O)c1c(F)cccc1Cl)N2Nc1ccccn1 (configuration not stated) | 0.282 |
| [N-]=[N+]=Nc1ccccc1[C@H]1OC(c2ccc(OCCCO)cc2)=N[C@@]1(CCS(=O)(=O)c1ccccc1)C(=O)N1CCCCC1 | 1.27 |

Test: small-molecule microarray binders of probe aCHRDL2, primary screen, biochemical, biotinylated probe, 635/667 nm fluorescence (AID 1100)
Conditions: higher = more signal

| Structure (SMILES) | composite z-score |
| --- | --- |
| O=C1O[C@@H](c2ccccc2)[C@@H](c2ccccc2)N2[C@@H](c3ccc(O)cc3)[C@]3(C(=O)Nc4ccccc43)[C@@H](C(=O)Nc3nc4ccccc4s3)[C@H]12 | 0.02 |
| C=C(COC)/C(=C/C[C@@H](OC(=O)c1ccncc1)c1cccc(OCCO)c1)c1cnc2ccccc2c1 | 0.347 |
| O=C1O[C@@H](c2ccccc2)[C@@H](c2ccccc2)N2[C@@H](c3ccccc3OCCO)[C@]3(C(=O)Nc4ccc(C#CCCO)cc43)[C@@H](C(=O)N3CCN(c4ncccn4)CC3)[C@H]12 | 0.225 |
| COC(=O)C[C@H]1O[C@]2(C(=O)N(C)c3ccccc32)[C@@H](C)[C@@H]1[Si](C)(C)c1ccc(C)cc1 | -0.203 |
| Cc1ccc(C(C)CC(O)C2C=CC3C(=O)N(c4ccccc4)C(=O)C3N2Nc2ccc(C(C)C)cc2)o1 (configuration not stated) | 1.37 |
| C[n+]1ccc(CCCO)cc1 | 0.0977 |
| C=C(COC)/C(=C/C[C@@H](OC(=O)c1ccncc1)c1ccc(CO)o1)c1cnc2ccccc2c1 | -0.386 |
| CCOC(=O)[C@H]1C/C=C/C[C@H](C(=O)OCC)C(=O)O[C@H]2[C@@H](OC)O[C@H](CO)[C@@H](OC(=O)CCc3ccccc3)[C@@H]2OC1=O | 0.128 |
| CCCCC(=C=CC[C@@H](O)c1ccc(OCCO)cc1)C[C@@H](O)COCc1ccccc1 | -0.212 |
| CCCc1cccc(=O)o1 | -0.401 |
| COCC(=C=CC[C@H](O)c1ccc(OCCO)cc1)C[C@H](O)COCc1ccccc1 | -0.228 |
| O=C(NC1CC1)[C@@H]1c2ccccc2C(=O)N(Cc2ccccc2)[C@H]1c1ccc(CO)cc1 | 0.211 |
| COCCOC(=O)N1C(=O)[C@@]2(c3cc(C#CC4=CCCCC4)ccc31)[C@H](C(=O)N1CCN(c3ncccn3)CC1)[C@H]1C(=O)O[C@H](c3ccccc3)[C@H](c3ccccc3)N1[C@@H]2c1ccc(O)cc1 | 0.509 |
| O=C1C2C=CC(C(O)c3cc(C(F)(F)F)cc(C(F)(F)F)c3)N(Nc3ccc([N+](=O)[O-])cc3)C2C(=O)N1c1ccccc1 (configuration not stated) | 0.499 |
| C=CCOC(=O)[C@@H]1[C@H]2C(=O)O[C@H](c3ccccc3)[C@H](c3ccccc3)N2[C@H](c2ccc(OCCOC(=O)[C@H]3C[C@H]4C(=O)N[C@@H](CCCCNC(C)=O)C(=O)N4[C@H]3c3cccc(OCCO)c3)cc2)[C@@]12C(=O)Nc1ccc(I)cc12 | 0.182 |
| COC(=O)[C@@]1(Cc2ccccc2)[C@H]2c3cc(C(=O)N4CCCC4)n(C[C@H](O)CO)c3C[C@H]2CN1C(=O)c1ccccc1 | 1.01 |
| COCCCNC(=O)[C@]1(CCC(=O)OC(C)(C)C)N=C(c2ccc(OCCCO)cc2)O[C@@H]1c1ccccc1 | 0.701 |

| Structure (SMILES) | composite z-score |
| --- | --- |
| COCCOC(=O)N1C(=O)[C@@]2(c3cc(C#CC4=CCCCC4)ccc31)[C@H](c1ccccc1OCCO)N1[C@H](c3ccccc3)[C@H](c3ccccc3)OC(=O)[C@H]1[C@@H]2C(=O)N1CCc2cc(OC)c(OC)cc2C1 | -0.834 |
| CC(C)(C)OC(=O)CC[C@]1(C(=O)N2CCOCC2)N=C(c2ccc(OCCCO)cc2)O[C@H]1c1ccccc1 | 0.417 |
| COCCOC(=O)N1C(=O)[C@@]2(c3cc(C#CC4=CCCCC4)ccc31)[C@H](c1ccc(O)cc1)N1[C@H](c3ccccc3)[C@H](c3ccccc3)OC(=O)[C@H]1[C@@H]2C(=O)Nc1nc2ccccc2s1 | -0.277 |
| CC1CC/C=C\[C@H]2OC34C=CCN(c5ccc6ccccc6c5)C(=O)[C@H]3N(C(CO)C(C)C)C(=O)[C@@H]4C2C(=O)O1 (some centres not stated) | 0.623 |
| CC(C)CNC(=O)[C@@H]1c2ccccc2C(=O)N(Cc2cc(F)cc(C(F)(F)F)c2)[C@H]1c1ccc(CO)cc1 | 1.01 |
| C=C[C@H](COC(C)=O)NS(=O)(=O)c1ccc(Br)cc1 | -0.272 |
| CC(C)CN1C(=O)[C@@]2(Cc3ccccc31)c1ccccc1C(=O)N(Cc1ccccc1C(F)(F)F)[C@H]2c1ccc(CO)cc1 | 0.223 |
| O=C(CS)NCCCCCCNC(=O)[C@H]1C[C@H]2C(=O)N[C@@H](Cc3ccccc3)C(=O)N2[C@H]1c1cccc(OCCO)c1 | 0.232 |
| CCOC(=CC(=O)OC)CC(O)c1cccc(Cl)c1 (configuration not stated) | 0.445 |
| O=C1C[C@]2(c3ccc([N+](=O)[O-])cc3)C(=O)N(Cc3ccccc3)c3cc(CO)ccc3[C@H]2N1CC12CC3CC(CC(C3)C1)C2 | 0.259 |
| C=CCN1C(=O)[C@@]2(O[C@@H](CCO)[C@H]([Si](C)(C)c3ccc(OC)cc3)[C@H]2C)c2cc(N3C(=O)c4ccccc4Oc4ccccc43)ccc21 | 0.0272 |
| CCOC(=O)[C@H]1C/C=C/C[C@H](C(=O)OCC)C(=O)O[C@H]2[C@@H](OC)O[C@H](CO)[C@@H](OC(=O)Nc3ccc(OC)cc3)[C@@H]2OC1=O | 0.564 |
| COC(=O)C(CC#Cc1ccc2c(c1)[C@]1(C(=O)N2)[C@H](C(=O)O)[C@H]2C(=O)O[C@H](c3ccccc3)[C@H](c3ccccc3)N2[C@@H]1c1ccccc1OCCO)C(=O)OC | 0.327 |
| C=CCC(OC(C)=O)[C@@H]1[C@@H](N(Cc2cc3ccccc3o2)C(=O)c2ccc(C)cc2)c2cc(OCCCO)ccc2N1C(=O)Cc1ccc2ccccc2c1 (some centres not stated) | 0.43 |
| Cc1ccc(S[C@]2(C(=O)NC3CC3)CC(=O)N(Cc3ccccc3Cl)[C@@H]2c2ccc(CO)cc2I)cc1 | 0.873 |
| C=CCOC(=O)[C@@H]1[C@H]2C(=O)O[C@H](c3ccccc3)[C@H](c3ccccc3)N2[C@H](c2ccc(OCCOC(=O)[C@H]3C[C@H]4C(=O)N[C@@H](CCCCN(C)C)C(=O)N4[C@H]3c3cccc(OCCO)c3)cc2)[C@@]12C(=O)Nc1ccc(I)cc12 | -0.0926 |
